Test [1] concerns the target Peroxisome proliferator-activated receptor gamma (Homo sapiens) (UniProt P37231). Kind of test: qHTS assay for small molecule agonists of peroxisome proliferator-activated receptor gamma signaling (AID 588536; active = well fitted curve in the direction sought with a large enough effect in the signal ratio, with a control signal flat, not every such curve was filed as active; the % refers to the signal ratio;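 note: 0% = DMSO basal wells and 100% = rosiglitazone at 2 µM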). As to conditions: HEK293 PPARg-UAS-bla, beta-lactamase ratio, 16 h, percent of rosiglitazone response, DMSO as zero; series mostly up to 76.7 µM. An outline of the steps: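 PPAR-gamma-UAS-bla HEK293 cells in medium with 1% charcoal/dextran-treated FBS were exposed to compounds for 16 h at 37 C. Beta-lactamase activity was read with CCF4 substrate (405 nm excitation, 460/530 nm emission).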
(In general: In qHTS, concentration-response curves come from the screen itself.)

Test [2] has the same target. The test can be described thus: qHTS assay for small molecule antagonists of peroxisome proliferator-activated receptor gamma signaling (AID 588537; active = well fitted inhibition curve with a large enough effect in the signal ratio, with a control signal flat, not every such curve was filed as active; the % refers to the signal ratio;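 note: reporter cells co-stimulated with 50 nM rosiglitazone agonist during compound treatment; % of control where 0% means no effect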). As to conditions: HEK293 PPARg-UAS-bla, beta-lactamase ratio, antagonist mode; series mostly up to 76.8 µM. A digest of the protocol: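 Step one: plate 3000 HEK293 UAS-bla cells per well in medium with 1% stripped serum and hold 6-6.5 h at 37 C. Step two: add compound and 50 nM agonist for 16 h. Step three: CCF4 loading, fluorescence read.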

Test [3] addresses Thyroid hormone receptor beta (Homo sapiens) (UniProt P10828). Kind of test: qHTS assay for small molecule agonists of thyroid hormone receptor beta signaling (AID 588545; calls by dose curve). As to conditions: TR-UAS-bla GripTite HEK 293, beta-lactamase ratio, agonist mode, 18 h; series mostly up to 76.7 µM. A digest of the protocol:
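Cells (2500/well) were seeded, incubated 4 hrs at 37 C, dosed with a compound series, incubated 18 hrs, loaded with CCF4 dye for 2 hrs at RT, then read for fluorescence. Data were scaled between DMSO (0%) and 10 nM T3 (100%).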

The nature of test [4]: qHTS assay for small molecule activators of the p53 signaling pathway (AID 651743; active = well fitted activation curve with a large enough effect in the signal ratio, not every such curve was filed as active; the % refers to the signal ratio; note: % of control where 0% means no effect). Conditions: HCT-116 p53RE-bla, beta-lactamase FRET ratio, 16 h; activation: stronger effect = higher value. An outline of the steps:
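HCT-116 p53RE-bla, 4,000 cells/well; 5 h settle; cpd/DMSO 16 h, 37 C; LiveBLAzer B/G 2 h RT; fluorescence intensity.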

Test [5] in a line: qHTS assay for small molecule activators of the nuclear factor-kappa B (NF-kB) signaling pathway (AID 651749; active = well fitted activation curve with a large enough effect in the signal ratio; the % refers to the signal ratio; note: % of control where 0% means no effect). As to conditions: NF-kB-bla ME-180 cells, beta-lactamase FRET ratio, 16 h; activation: stronger effect = higher value. An outline of the steps: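 Incubation lasted 16 hr at 37C in 5% CO2 after 23 nL compound addition to ME-180 NF-kB-bla cells. Activation appears as beta-lactamase-mediated FRET loss.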

Test [6] in a line: qHTS assay for environmental chemicals that activate the Aryl hydrocarbon Receptor (AhR) signaling pathway (AID 651777). Note: % of control where 0% means no effect; nearly all actives have a fitted effect of over 15% in size. As to conditions: 1A2-DRE human hepatoma cells, luciferase, 24 h; activation: stronger effect = higher value. An outline of the steps:
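Human hepatoma 1A2-DRE cells stably carrying a DRE/CYP1A2 promoter–luciferase reporter, 1,200 cells/well, exposed to compound 24 hr at 37 C. Luciferase read by One-Glo luminescence after 30 min at room temperature; increased signal marks AhR activation.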

A short description of test [7]: qHTS assay for small molecule agonists of the antioxidant response element (ARE) signaling pathway measured by Nrf2-dependant transcriptional activity (AID 720636; active = well fitted curve in the direction sought with a large enough effect in the repeat runs; an effect the other way counts as inactive or inconclusive; note: % of control where 0% means no effect). As to conditions: ARE-luc HepG2, Nrf2 luciferase reporter, 16 h; series mostly up to 92.4 µM. A digest of the protocol:
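ARE-luc HepG2 cells carrying an Nrf2-responsive luciferase reporter, in medium with 1% dialyzed FBS, exposed to compound for 16 hr at 37 C, 5% CO2. Luminescence read 30 min after ONE-Glo addition.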

Test [8] can be described thus: qHTS assay for small molecule agonists of the antioxidant response element (ARE) signaling pathway measured by Nrf2-dependant transcriptional activity - cell viability counter screen (AID 720653; active = well fitted curve in the direction sought with a large enough effect in the repeat runs; an effect the other way counts as inactive or inconclusive; note: % is set by controls: 0 for no effect and ±100 for the full control effect). Conditions: ARE-bla HepG2 viability, CellTiter-Glo ATP luminescence, 16 h; max response: stronger effect = lower value. A digest of the protocol:
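ARE-bla HepG2 cells treated with compounds for 16 h at 37C; this counter screen measures viability as intracellular ATP by CellTiter-Glo luminescence after 30 min at room temperature.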

Test [9] is described as follows: qHTS assay for cell viability of the p53RE-bla HCT-116 cell line (AID 743292). Note: % is set by controls: 0 for no effect and ±100 for the full control effect; nearly all actives have a fitted effect of over 55% in size. As to conditions: p53RE-bla HCT-116 viability, ATP luminescence, 16 h; series mostly up to 95 µM. An outline of the steps:
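CellSensor p53RE-bla HCT-116 cells (4,000/well) pre-incubated 5 h at 37 C, then exposed to compounds in DMSO for 16 h at 37 C. Viability read as ATP content by CellTiter-Glo luminescence after 30 min at room temperature.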

Test [10] deals with Nuclear receptor subfamily 1 group I member 2 (Rattus norvegicus) (UniProt Q9R1A7). Kind of test: qHTS assay for small molecule activators of the rat pregnane X receptor (rPXR) signaling pathway (AID 651751; call rule not given here; note: 0% is about no effect). As to conditions: rPXR reporter cells, luciferase (One-Glo), 24 h.
Nuclear receptor subfamily 1 group I member 2 (Rattus norvegicus), sequence (Q9R1A7 whole entry, looked up): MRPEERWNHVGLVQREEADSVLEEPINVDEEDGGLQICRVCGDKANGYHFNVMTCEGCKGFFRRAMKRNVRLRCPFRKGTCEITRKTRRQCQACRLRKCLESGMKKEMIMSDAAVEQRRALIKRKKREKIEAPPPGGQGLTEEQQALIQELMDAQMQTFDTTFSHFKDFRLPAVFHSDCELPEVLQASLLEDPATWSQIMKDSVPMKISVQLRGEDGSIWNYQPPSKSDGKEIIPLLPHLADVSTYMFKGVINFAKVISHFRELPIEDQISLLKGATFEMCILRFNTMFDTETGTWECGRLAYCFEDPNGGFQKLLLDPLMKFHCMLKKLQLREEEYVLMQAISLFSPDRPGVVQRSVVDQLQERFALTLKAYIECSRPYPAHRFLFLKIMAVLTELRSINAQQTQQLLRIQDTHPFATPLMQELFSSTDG
Test [11] can be described thus: qHTS assay for small molecule activators of the human pregnane X receptor (PXR) signaling pathway (AID 720659; call rule not given here; note: 0% is about no effect). As to conditions: DPX-2 HepG2 CYP3A4-luciferase, 24 h; series mostly up to 92.3 µM.
Test [12] is described as follows: qHTS assay for small molecule antagonists of peroxisome proliferator-activated receptor delta signaling (AID 588535).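 Note: cells co-treated with a PPAR-delta agonist as stimulator during compound exposure.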 Conditions: HEK293T PPARd-UAS-bla, beta-lactamase FRET ratio, 18 h; 460 nm channel. A digest of the protocol:
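Cells were seeded at 4000 per well in assay medium containing 2% charcoal/dextran FBS and held 5 hrs at 37 C. Compounds were then added for 18 hrs. CCF4 substrate was applied for 2 hrs at room temperature before fluorescence reading.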

Test [13] in a line: qHTS assay for small molecule agonists of retinoid X receptor alpha signaling (AID 588544; calls by dose curve;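 for activation: 0% = DMSO basal wells and 100% = reference agonist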). Conditions: HEK293T RXRa-UAS-bla, beta-lactamase reporter, 18 h; 530 nm emission.
The target of test [14] is Retinoic acid receptor RXR-alpha (Homo sapiens) (UniProt P19793). The test is described as above. As to conditions: HEK293T RXRa-UAS-bla, beta-lactamase reporter, 18 h; series mostly up to 76.7 µM.
Retinoic acid receptor RXR-alpha (Homo sapiens), sequence (P19793 whole entry, looked up): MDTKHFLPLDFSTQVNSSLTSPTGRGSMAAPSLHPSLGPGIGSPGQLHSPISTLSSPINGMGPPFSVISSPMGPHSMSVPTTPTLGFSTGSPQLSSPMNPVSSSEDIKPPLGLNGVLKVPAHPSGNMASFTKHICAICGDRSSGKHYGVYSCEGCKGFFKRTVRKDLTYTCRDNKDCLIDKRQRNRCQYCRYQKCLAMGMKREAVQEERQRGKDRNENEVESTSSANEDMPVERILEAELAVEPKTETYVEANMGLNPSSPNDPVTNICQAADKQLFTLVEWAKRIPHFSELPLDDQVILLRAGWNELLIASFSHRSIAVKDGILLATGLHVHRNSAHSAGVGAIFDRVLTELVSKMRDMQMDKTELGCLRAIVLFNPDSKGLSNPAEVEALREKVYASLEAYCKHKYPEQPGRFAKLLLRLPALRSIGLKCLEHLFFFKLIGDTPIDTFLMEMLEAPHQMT
The nature of test [15]: qHTS assay for small molecule antagonists of retinoid X receptor alpha signaling (AID 588546; active = well fitted inhibition curve with a large enough effect in the signal ratio, with a control signal flat, not every such curve was filed as active; the % refers to the signal ratio; note: potency is the fitted concentration of half-maximal effect;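 for max response: cells stimulated with 9-cis-retinoic acid as agonist; % is set by controls: 0 for no effect and ±100 for the full control effect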). Conditions: HEK293T RXRa-UAS-bla, beta-lactamase ratio, antagonist mode; measured here: W530 green channel, cytotoxicity proxy. A digest of the protocol:
(§1)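 Beta-lactamase reporter inhibition, read as CCF4 fluorescence ratio (ex 405, em 460/530 nm) after 2 h at RT. HEK293T UAS-bla cells, 2500/well, were stimulated with 9-cis-RA at 500 or 100 nM final alongside test compound for 18 h at 37 C.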

For test [16], the target named is Retinoic acid receptor RXR-alpha (Homo sapiens) (UniProt P19793). Described as above. Conditions: HEK293T RXRa-UAS-bla, beta-lactamase ratio, antagonist mode. An outline of the steps:
as §1

Test [17] addresses Peroxisome proliferator-activated receptor alpha (Homo sapiens) (UniProt Q07869). Kind of test: qHTS assay for small molecule agonists of the peroxisome proliferator-activated receptor alpha (PPARalpha) signaling pathway (AID 651778). Note: % of control where 0% means no effect. Conditions: PathHunter PPARalpha complementation, chemiluminescence, 6 h; max response: stronger effect = higher value. A digest of the protocol: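 Enzyme-fragment complementation assay in which ligand-bound PPARalpha translocates and forms an active enzyme that generates chemiluminescence. Cells were plated overnight, exposed to compound for 6 hr at 37 C, and then given detection reagent for 60 min at room temperature.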

Test [18] can be described thus: qHTS assay for cell viability of HEK293 cells (AID 743288). Note: % is set by controls: 0 for no effect and ±100 for the full control effect; nearly all actives have a fitted effect of over 50% in size. As to conditions: ATP luminescence (CellTiter-Glo), 18 h; max response: stronger effect = lower value. A digest of the protocol:
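Environmental chemicals tested in qHTS format against parental HEK293 cells; 18 h treatment, 37 C; read-out ATP luminescence (CellTiter-Glo), 30 min RT development.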

The target of test [19] is Vitamin D3 receptor (Homo sapiens) (UniProt P11473). Kind of test: qHTS assay for small molecule agonists of vitamin D receptor signaling (AID 588543; calls by dose curve;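 note: 0% = DMSO basal and 100% = reference agonist control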). Conditions: HEK293T VDR-UAS-bla, beta-lactamase ratio, 16 h; series mostly up to 76.8 µM. An outline of the steps:
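β-lactamase reporter, VDR-UAS-bla HEK293T, agonist mode. Cells plated 5 h at 37 °C, compound titration 16 h at 37 °C, CCF4 dye 2 h RT, ratio 460/530 nm. Hill fit → EC50, efficacy vs 50 nM 1α,25-(OH)2D3.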

Test [20] shares this target. The test can be described thus: qHTS assay for small molecule antagonists of vitamin D receptor signaling (AID 588541; calls by dose curve;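 note: receptor activated by calcitriol during compound treatment; % is set by controls: 0 for no effect and ±100 for the full control effect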). As to conditions: HEK293T VDR-UAS-bla, beta-lactamase ratio, antagonist mode; series mostly up to 76.7 µM. An outline of the steps:
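VDR-UAS-bla HEK293T cells in 2% charcoal-stripped FBS were stimulated with 1-alpha,25-dihydroxyvitamin D3 (3 nM final) plus compound for 16 h at 37 C. The beta-lactamase CCF4 readout was normalized to 50 nM agonist and DMSO, and Hill fits gave IC50.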

Molecules are shown by their SMILES. Results filed as inconclusive are left out. Calls of active or inactive are those of the source. Unless noted, calls come from the whole dose curve; as a rule, active = well fitted curve in the direction sought with a large enough effect; inconclusive = small, poorly fitted or top-dose-only effect, or another doubt; inactive = no such curve, though single readings can be large; an effect the other way counts as inactive or inconclusive.

Peroxisome proliferator-activated receptor alpha (Homo sapiens), sequence (Q07869 whole entry, looked up, the tested form may be a part): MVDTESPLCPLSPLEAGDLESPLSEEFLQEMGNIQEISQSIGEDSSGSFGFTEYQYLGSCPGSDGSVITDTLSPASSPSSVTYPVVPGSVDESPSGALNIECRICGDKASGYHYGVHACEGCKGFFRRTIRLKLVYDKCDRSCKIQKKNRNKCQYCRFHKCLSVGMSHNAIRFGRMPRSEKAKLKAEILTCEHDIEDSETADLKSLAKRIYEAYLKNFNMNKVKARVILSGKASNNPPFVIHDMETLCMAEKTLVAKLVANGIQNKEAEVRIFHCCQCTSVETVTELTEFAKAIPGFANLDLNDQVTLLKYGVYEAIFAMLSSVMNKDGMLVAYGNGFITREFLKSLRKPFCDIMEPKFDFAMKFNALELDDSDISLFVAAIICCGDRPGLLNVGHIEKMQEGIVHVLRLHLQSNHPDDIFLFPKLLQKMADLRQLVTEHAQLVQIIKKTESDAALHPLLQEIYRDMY
Vitamin D3 receptor (Homo sapiens), sequence (P11473 whole entry, looked up): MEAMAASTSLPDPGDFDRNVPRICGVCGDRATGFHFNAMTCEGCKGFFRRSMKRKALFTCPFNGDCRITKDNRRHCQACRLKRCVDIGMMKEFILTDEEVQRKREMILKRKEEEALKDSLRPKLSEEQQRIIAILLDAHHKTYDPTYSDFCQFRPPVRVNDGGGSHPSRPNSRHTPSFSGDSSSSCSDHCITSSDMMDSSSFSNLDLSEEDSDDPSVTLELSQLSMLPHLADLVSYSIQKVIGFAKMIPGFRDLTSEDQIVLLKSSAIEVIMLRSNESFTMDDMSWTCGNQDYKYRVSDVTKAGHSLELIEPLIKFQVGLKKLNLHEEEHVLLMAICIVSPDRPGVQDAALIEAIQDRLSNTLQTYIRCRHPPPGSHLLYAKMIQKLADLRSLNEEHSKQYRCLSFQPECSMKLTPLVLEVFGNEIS
Peroxisome proliferator-activated receptor gamma (Homo sapiens), sequence (P37231 whole entry, looked up): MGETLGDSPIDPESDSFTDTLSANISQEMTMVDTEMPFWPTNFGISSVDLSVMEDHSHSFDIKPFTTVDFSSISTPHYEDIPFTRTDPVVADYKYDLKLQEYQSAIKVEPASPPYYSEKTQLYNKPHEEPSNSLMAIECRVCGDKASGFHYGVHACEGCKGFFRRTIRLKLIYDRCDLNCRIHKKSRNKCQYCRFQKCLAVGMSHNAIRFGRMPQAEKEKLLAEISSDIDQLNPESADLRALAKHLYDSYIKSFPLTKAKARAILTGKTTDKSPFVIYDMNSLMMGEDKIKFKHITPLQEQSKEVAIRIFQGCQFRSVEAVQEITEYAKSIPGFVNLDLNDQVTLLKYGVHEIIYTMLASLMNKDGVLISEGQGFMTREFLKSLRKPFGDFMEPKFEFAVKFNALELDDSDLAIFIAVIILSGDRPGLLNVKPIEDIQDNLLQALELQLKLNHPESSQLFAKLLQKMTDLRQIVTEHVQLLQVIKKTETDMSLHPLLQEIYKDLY
Thyroid hormone receptor beta (Homo sapiens), sequence (P10828 whole entry, looked up): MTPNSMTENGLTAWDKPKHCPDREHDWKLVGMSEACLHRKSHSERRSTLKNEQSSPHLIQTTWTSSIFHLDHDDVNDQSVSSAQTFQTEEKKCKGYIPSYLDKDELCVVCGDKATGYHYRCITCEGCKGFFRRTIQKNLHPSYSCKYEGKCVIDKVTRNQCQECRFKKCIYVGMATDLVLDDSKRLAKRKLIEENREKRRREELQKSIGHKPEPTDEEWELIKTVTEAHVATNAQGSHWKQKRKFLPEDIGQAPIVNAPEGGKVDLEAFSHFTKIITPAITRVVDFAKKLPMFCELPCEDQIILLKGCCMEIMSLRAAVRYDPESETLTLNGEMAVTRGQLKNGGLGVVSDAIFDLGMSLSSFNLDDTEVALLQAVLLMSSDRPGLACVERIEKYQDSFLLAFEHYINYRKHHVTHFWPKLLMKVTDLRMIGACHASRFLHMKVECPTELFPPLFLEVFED

Regarding `CC(=O)CC(=O)Nc1ccc(C)cc1C`, the result in test [1] and in [11] was inactive. For the same compound, the Potency entry in [2], in [3], in [7] and in test [9] was “inactive” in each case. For the same compound, the activation in test [4] is -5.45% (inactive); in test [5] it was 0.179% (inactive); in test [6], 0.555% (inactive). Further, the max response was -2.61% (inactive) in test [8] and -1.86% (inactive) in test [10].
Consider `CCCCCCCCCCCCCCCCCC#N`, for which the max response in test [12] is 1.68%; in [13], -14.7%; in test [15] it was -8.8%; in test [16] it was -4.3% (inactive); in [17] it was 3.6% (inactive); in [8] it was 11.9% (inactive). The max response in test [18] is -12.8% (inactive); in test [10], 2.15% (inactive). In addition, the result in [1] and in test [11] was inactive. Besides, the Potency entry in test [2], in [14], in test [3], in test [7] and in test [9] was “inactive” each time. In addition, the activation in test [4] was -6.64% (inactive); in test [5], -1.03% (inactive); in [6] it was 2.76% (inactive).
On to `Cc1c(Cl)cccc1Cl`, for which the outcome in test [1], in test [19] and in test [11] was inactive. Also, the max response in test [13] was -9.08%; in test [15], -1.12%; in test [16], -5.5% (inactive); in test [17] it was -1.42% (inactive); in test [8], -14.1% (inactive); in [10] it was -2.7% (inactive). Moreover, the Potency result in test [14], in test [3], in [7] and in test [9] was “inactive” each time. Also, the activation is -1.64% (inactive) in test [5] and -0.186% (inactive) in test [6].
Take `O=c1[nH]sc2ccccc12`: the Potency entry in test [2], in test [3] and in test [9] was “inactive” throughout. In addition, the outcome in test [19] and in test [11] was inactive. For the same compound, the results for the max response in test [15], in test [17] and in [8] were -44.3%, -8.62% (inactive) and -17.7% (inactive), respectively. The Potency in test [16] is 20 µM (active). In addition, the activation in test [4] is -3.28% (inactive); in test [5], -1.58% (inactive); in [6] it was 2.41% (inactive).
Consider `C[Si](C)(Cl)[Si](C)(C)Cl`, for which the max response in test [12] is -22.7%; in test [13] it was -0.475%; in [15] it was -27.8%; in test [16], -15.7% (inactive); in test [17], 1.76% (inactive); in test [8] it was -9.32% (inactive). For the same compound, the figures for the max response in test [18] and in test [10] were -5.72% (inactive) and -0.179% (inactive), respectively. Further, the outcome in test [1], in [19] and in [11] was inactive. The Potency result in test [2], in test [20], in [14], in test [3], in test [7] and in test [9] was “inactive” each time. Also, the activation is -0.0629% (inactive) in test [4], -1.24% (inactive) in [5] and -0.723% (inactive) in test [6].
As to `CC/C=C/CCCCCCCCCCOC(C)=O`, the max response in test [12] was 25.9%; in test [13] it was -22.5%; in test [17] it was -1.44% (inactive); in test [8], -0.636% (inactive); in test [18], -7.88% (inactive); in test [10] it was 3.81% (inactive). The result in test [1], in [19] and in [11] was inactive. The Potency result in [2], in test [20], in [14], in test [3], in [7] and in test [9] was “inactive” throughout. Besides, in test [6], the activation is -0.59% (inactive).
Consider `CC1(C)C(=O)N(Br)C(=O)N1Br`, for which the max response is -25.7% in test [12]; -13.9% in test [13]; -0.87% in test [15]; -10.9% (inactive) in test [16]; -2.02% (inactive) in test [17]; -10.4% (inactive) in test [8]. In addition, the max response in test [18] was -3.78% (inactive); in [10], -0.134% (inactive). Besides, the result in test [1], in [19] and in test [11] was inactive. In addition, the Potency result in [2], in [20], in test [14], in [3], in test [7] and in test [9] was “inactive” each time. For the same compound, the activation in test [4] was -3.66% (inactive); in [6] it was 1.3% (inactive).
